In PubChem BioAssay (NCATS):
Inconclusive results are not listed. Unmarked numbers belong to inactive results. The source made the active and inactive calls. The call rests on the fitted dose curve; in most records, active means well fitted inhibition curve with a large enough effect; inconclusive means small, poorly fitted or top-dose-only effect; inactive means no such curve, though single readings can be large or run the other way.
Potency means the concentration at half of the fitted maximal effect.

Assay: NS1 protein of Zika virus - qHTS assay to identify small molecule inhibitors in human HEK 293 cells (AID 1347053); further: nearly all actives have a fitted effect of over 55% in size;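 on activity change, negative = inhibition: plate controls were infected untreated cells for no effect and uninfected cells for full effect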
Settings: HEK293 ZIKV MR766 infection, NS1 TR-FRET, 24 h; series mostly up to 46.1 µM; activity change, negative = inhibition: at the top concentration
Outline: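 HEK 293; 20 h pre-culture, 37 C/5% CO2; cpd 1 h pre-infection; ZIKV MR766, MOI = 0.5, 24 h, 37 C; TR-FRET NS1 readout (two anti-NS1 Abs); norm. to no-virus vs infected.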
With COc1ccc(-n2c(C)c([N+](=O)[O-])c3ccc(O)cc32)cc1 the “activity change, negative = inhibition” value was 3.65%.
For CC=CC[C@@H](C)C(=O)[C@H]1C(=O)N[C@@H](C(C)C)C(=O)N(C)CC(=O)N(C)[C@@H](CC(C)C)C(=O)N[C@@H](C(C)C)C(=O)N(C)[C@@H](CC(C)C)C(=O)N[C@@H](C)C(=O)N[C@H](C)C(=O)N(C)[C@@H](CC(C)C)C(=O)N(C)[C@@H](CC(C)C)C(=O)N(C)[C@@H](C(C)C)C(=O)N1C, the “activity change, negative = inhibition” value was -19.8%.
With C[C@]12CC[C@@H]3c4ccc(O)cc4C[C@@H](CCCCCCCCCS(=O)CCCC(F)(F)C(F)(F)F)[C@H]3[C@H]1CC[C@H]2O (stereo partly specified) the “activity change, negative = inhibition” value was 4.26%.
In the case of N#C[C@H]1C[C@H]2C[C@@H]2N1C(=O)[C@@H](N)C12CC3CC(CC(O)(C3)C1)C2, the “activity change, negative = inhibition” value is reported as 7.59%.
In the case of CC(C)(C)COc1ccc(-n2cc(C(=O)O)cn2)cc1C#N, the “activity change, negative = inhibition” value is reported as 8.6%.
For Cc1ccc(/C=N/NC(=O)c2ccccc2Oc2ccccc2)o1, the “activity change, negative = inhibition” value was 2.85%.
With COc1ccc2c3c1OC1C[C@@H](O)C=C[C@@]31CCN(C)C2 (stereo partly specified) the “activity change, negative = inhibition” value was 16.3%.
For C=C1C(=O)[C@@]23C(CC[C@@H]1[C@H]2O)[C@@]12CO[C@]3(O)[C@@H](O)[C@@H]1C(C)(C)CC[C@@H]2O (stereo partly specified), the Potency was 9.35 µM (active).
In the case of CC(C)(C)C(=O)Oc1ccc2c(c1)nc(NC(=O)c1cccc([N+](=O)[O-])c1)n2CCCO, the “activity change, negative = inhibition” value is reported as 7.28%.
With NC[C@@H]1O[C@@H](O[C@H]2[C@@H](O)[C@H](O[C@@H]3[C@@H](O)[C@@H](N)C[C@H](N)[C@H]3O[C@H]3O[C@H](CN)[C@@H](O)[C@@H](O)[C@H]3N)O[C@H]2CO)[C@H](N)[C@@H](O)[C@@H]1O the “activity change, negative = inhibition” value was 2.03%.
In the case of CCC(=O)O[C@]1(C(=O)CO)CC[C@H]2[C@@H]3CCC4=CC(=O)CC[C@]4(C)[C@@H]3CC[C@@]21C, the “activity change, negative = inhibition” value is reported as 2.43%.
For Cc1ccc(C(C)(O)c2nc3ccccc3s2)c(C)c1 (stereo unspecified), the “activity change, negative = inhibition” value was -3.6%.
For CC[C@@]1(O)C[C@H](O[C@H]2C[C@H](N(C)C)[C@H](O[C@H]3C[C@H](O)[C@H](O[C@H]4CCC(=O)[C@H](C)O4)[C@H](C)O3)[C@H](C)O2)c2c(cc3c(c2O)C(=O)c2c(O)cccc2C3=O)[C@@H]1C(=O)OC, the “activity change, negative = inhibition” value was 0.305%.
In the case of N#Cc1ccc(NC(=O)Nc2ccccc2Br)c2n[nH]nc12, the “activity change, negative = inhibition” value is reported as 2.14%.
In the case of CO[C@H]1C=CO[C@@]2(C)Oc3c(C)c(O)c4c(O)c(c5c(c4c3C2=O)NC2(CCN(CC(C)C)CC2)N=5)=NC(=O)C(C)=CC=C[C@H](C)[C@H](O)[C@@H](C)[C@@H](O)[C@@H](C)[C@H](OC(C)=O)[C@H]1C, the “activity change, negative = inhibition” value is reported as 8.83%.
For CNC1CCC(N(Cc2cccc(-c3ccncc3)c2)C(=O)c2sc3c(F)ccc(F)c3c2Cl)CC1 (stereo unspecified), the Potency was 10.5 µM (active).
In the case of O=C1NC(=O)C(=Cc2cccc(C(F)(F)F)c2)S1, the “activity change, negative = inhibition” value is reported as 0.65%.
In the case of c1ccc2c(Cc3c[nH]c4ccccc34)c[nH]c2c1, the “activity change, negative = inhibition” value is reported as -28.7%.
In the case of O=c1c(-c2ccc(O)cc2)coc2cc(OC3O[C@H](CO)[C@H](O)[C@H](O)[C@H]3O)cc(O)c12 (stereo partly specified), the “activity change, negative = inhibition” value is reported as 2.36%.
With COc1ccc2c(Oc3ccc(NC(=O)c4c(C)n(CC(C)(C)O)n(-c5ccccc5)c4=O)cc3F)ccnc2c1 the “activity change, negative = inhibition” value was 5.33%.
In the case of CO[C@H]1C[C@@H]2CC[C@@H](C)[C@@](O)(O2)C(=O)C(=O)N2CCCC[C@@H]2C(=O)O[C@H]([C@H](C)C[C@@H]2CC[C@H](OP(C)(C)=O)[C@H](OC)C2)CC(=O)[C@H](C)C=C(C)[C@@H](O)[C@@H](OC)C(=O)[C@H](C)C[C@H](C)C=CC=CC=C1C, the “activity change, negative = inhibition” value is reported as -7.72%.
With N#CC(=C(N)Sc1ccccc1N)C(C#N)=C(N)Sc1ccccc1N the “activity change, negative = inhibition” value was 4.36%.
For C[C@]12CC[C@@H]3c4ccc(O)cc4CC[C@H]3[C@H]1C[C@@H](O)[C@H]2O, the “activity change, negative = inhibition” value was 2.31%.
In the case of O=C(NC1CCOCC1)c1ccc(-c2cc(-c3cn[nH]c3-c3ccccn3)ccn2)cc1, the “activity change, negative = inhibition” value is reported as 0.636%.
With CC(C)n1cnc2c(NCCCCCCNC(=O)OC(C)(C)C)nc(NCCO)nc21 the “activity change, negative = inhibition” value was 0.727%.
With C=C1C(=O)OC(CCCCCCCC)C1C(=O)O (stereo unspecified) the “activity change, negative = inhibition” value was 1.08%.
With CC(=O)Oc1cc2c(s1)CCN(C(C(=O)C1CC1)c1ccccc1F)C2 (stereo unspecified) the “activity change, negative = inhibition” value was 3.59%.
With NC(=O)c1ccc2nc(-c3ccc(Oc4ccc(Cl)cc4)cc3)[nH]c2c1 the “activity change, negative = inhibition” value was 2.68%.
In the case of O=C(N[C@@H](c1ccccc1)[C@@H]1CCCCN1)c1cccc(C(F)(F)F)c1Cl, the “activity change, negative = inhibition” value is reported as 1.87%.
In the case of CC1(C)CCC[C@@]2(C)[C@@H]1CC[C@@]1(C)OC(=O)C[C@H]21, the “activity change, negative = inhibition” value is reported as 6.43%.
With CC(C)=CC[C@@H](O)C1=CC(=O)c2c(O)ccc(O)c2C1=O the “activity change, negative = inhibition” value was 12.1%.
In the case of O=C(O)c1ccc(-c2cc3cccnc3c(-c3ccc4nonc4c3)n2)cc1, the Potency is reported as 23.5 µM (active).
In the case of C[C@H]1[C@H](NC(=O)C(=NOC(C)(C)C(=O)O)c2csc(N)n2)C(=O)N1S(=O)(=O)O, the “activity change, negative = inhibition” value is reported as -3.68%.
For CC(=NNC(=S)N1CCC1)c1ccccn1, the Potency was 16.6 µM (active).
For CC=CCC=CCCC(=O)[C@H]1O[C@@H]1C(N)=O, the “activity change, negative = inhibition” value was -6.9%.
In the case of O=C(NOCC(O)CO)c1cc(Br)c(F)c(F)c1Nc1ccc(I)cc1F (stereo unspecified), the “activity change, negative = inhibition” value is reported as -8.07%.
